# The campaign covered roughly 190,000 compounds. About 6,900 (3.6%) were called active. No stated cut-off is given here; in the data, active means inhibition above about 50%; inactive means the rest. The entries come from a sample that favours actives as a whole.
# Biological target: Huntingtin (Homo sapiens) (UniProt P42858)
# Experiment: mutant huntingtin-calmodulin interaction inhibitors – biochemical, AlphaScreen, primary screen (AID 1671202);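 on inhibition: 0% = both proteins with DMSO and 100% = one protein alone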
# Conditions: AlphaScreen His-mHTT/GST-CaM binding, luminescence; at 15 µM, hits give high values
# Huntingtin (Homo sapiens), sequence (P42858 whole entry, looked up, stated change not applied): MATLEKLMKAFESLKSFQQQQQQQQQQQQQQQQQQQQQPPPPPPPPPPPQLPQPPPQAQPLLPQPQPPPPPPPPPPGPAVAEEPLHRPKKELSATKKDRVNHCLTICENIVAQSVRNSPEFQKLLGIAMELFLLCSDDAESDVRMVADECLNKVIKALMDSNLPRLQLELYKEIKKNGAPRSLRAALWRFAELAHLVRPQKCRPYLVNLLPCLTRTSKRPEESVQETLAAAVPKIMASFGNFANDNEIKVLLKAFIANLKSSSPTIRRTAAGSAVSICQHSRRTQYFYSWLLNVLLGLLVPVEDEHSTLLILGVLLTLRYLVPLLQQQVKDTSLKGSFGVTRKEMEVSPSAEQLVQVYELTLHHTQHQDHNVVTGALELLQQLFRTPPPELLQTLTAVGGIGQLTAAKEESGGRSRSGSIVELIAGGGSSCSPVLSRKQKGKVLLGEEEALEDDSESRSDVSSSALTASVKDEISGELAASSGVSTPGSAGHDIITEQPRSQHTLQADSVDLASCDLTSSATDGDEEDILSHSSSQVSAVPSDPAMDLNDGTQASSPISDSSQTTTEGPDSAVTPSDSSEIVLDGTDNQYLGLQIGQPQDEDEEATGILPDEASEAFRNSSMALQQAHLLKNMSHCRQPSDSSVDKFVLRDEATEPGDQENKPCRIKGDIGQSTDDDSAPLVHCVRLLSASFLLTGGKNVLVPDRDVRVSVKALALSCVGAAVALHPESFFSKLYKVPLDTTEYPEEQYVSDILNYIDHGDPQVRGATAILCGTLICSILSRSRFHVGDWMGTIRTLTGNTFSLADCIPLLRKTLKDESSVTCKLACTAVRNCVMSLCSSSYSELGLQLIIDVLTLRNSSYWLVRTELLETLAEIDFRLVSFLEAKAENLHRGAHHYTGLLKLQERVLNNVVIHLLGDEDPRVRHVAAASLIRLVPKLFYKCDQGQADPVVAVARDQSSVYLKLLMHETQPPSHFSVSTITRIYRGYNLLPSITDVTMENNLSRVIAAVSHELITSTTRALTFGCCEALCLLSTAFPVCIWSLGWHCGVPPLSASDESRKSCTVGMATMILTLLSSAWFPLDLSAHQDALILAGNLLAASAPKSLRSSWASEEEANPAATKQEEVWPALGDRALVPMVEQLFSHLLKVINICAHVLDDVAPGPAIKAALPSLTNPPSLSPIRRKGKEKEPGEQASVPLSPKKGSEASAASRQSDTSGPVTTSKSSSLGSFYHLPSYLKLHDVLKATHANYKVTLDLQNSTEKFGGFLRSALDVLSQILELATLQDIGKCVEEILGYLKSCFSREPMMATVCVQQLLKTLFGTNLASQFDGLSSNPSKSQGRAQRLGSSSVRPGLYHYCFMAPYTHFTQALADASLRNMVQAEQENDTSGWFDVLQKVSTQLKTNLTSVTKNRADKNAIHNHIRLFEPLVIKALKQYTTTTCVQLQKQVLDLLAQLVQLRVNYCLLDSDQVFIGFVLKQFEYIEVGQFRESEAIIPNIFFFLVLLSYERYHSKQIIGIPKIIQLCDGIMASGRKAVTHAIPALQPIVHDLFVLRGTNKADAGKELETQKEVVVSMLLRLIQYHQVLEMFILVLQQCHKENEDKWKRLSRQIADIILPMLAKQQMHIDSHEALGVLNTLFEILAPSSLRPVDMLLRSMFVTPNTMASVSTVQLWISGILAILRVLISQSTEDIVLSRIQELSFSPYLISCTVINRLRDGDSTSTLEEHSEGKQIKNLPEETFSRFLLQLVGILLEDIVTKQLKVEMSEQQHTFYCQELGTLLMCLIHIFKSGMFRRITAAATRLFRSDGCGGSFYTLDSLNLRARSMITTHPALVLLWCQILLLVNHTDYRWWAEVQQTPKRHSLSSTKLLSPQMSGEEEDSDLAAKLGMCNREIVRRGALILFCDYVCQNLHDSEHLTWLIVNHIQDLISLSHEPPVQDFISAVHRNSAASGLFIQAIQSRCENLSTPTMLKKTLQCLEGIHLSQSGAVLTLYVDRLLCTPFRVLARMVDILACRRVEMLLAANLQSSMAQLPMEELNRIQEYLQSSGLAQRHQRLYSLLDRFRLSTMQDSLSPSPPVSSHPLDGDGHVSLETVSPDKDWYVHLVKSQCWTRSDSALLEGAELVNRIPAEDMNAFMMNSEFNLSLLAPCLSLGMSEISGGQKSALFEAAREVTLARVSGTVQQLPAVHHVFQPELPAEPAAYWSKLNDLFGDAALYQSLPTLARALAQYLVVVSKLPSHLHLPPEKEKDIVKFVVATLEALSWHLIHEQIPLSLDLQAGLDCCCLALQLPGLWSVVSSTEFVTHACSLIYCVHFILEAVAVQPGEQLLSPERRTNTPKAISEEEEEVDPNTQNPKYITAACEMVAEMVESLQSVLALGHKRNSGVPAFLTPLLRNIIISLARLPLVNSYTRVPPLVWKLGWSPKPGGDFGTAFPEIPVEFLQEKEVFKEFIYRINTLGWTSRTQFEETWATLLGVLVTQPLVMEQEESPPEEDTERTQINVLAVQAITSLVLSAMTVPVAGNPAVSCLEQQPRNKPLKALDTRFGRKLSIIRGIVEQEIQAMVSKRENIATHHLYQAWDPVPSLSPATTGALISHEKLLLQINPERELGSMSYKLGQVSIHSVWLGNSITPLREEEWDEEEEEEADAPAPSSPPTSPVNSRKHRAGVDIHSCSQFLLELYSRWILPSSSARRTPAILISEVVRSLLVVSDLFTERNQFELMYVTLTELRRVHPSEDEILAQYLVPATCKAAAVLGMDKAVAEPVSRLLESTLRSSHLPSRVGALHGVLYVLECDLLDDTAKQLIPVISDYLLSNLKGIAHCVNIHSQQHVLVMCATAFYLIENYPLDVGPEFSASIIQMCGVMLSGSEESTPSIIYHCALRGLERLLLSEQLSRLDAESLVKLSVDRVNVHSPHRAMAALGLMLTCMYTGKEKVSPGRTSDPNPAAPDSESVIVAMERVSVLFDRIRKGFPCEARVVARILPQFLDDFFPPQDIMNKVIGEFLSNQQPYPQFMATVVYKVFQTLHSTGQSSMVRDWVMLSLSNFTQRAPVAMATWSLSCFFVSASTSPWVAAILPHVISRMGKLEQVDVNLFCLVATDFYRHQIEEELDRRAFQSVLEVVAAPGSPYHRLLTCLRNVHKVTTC
row,SMILES,inhibition
1,COc1ccc2nc(NCCn3cccn3)sc2c1,-1.7% (inactive)
2,CCCn1cnc2c1c(=O)n(CC)c(=O)n2-c1ccc(C)cc1,0.6% (inactive)
3,COc1ccc(S(=O)(=O)NCCc2ccccc2)c(C)c1C,-7.6% (inactive)
4,O=C(Nc1nncs1)c1ccc2nc(-c3ccco3)c(-c3ccco3)nc2c1,99.4% (active)
5,COCc1cc(C)nc2sc(C3=NC(C)(C)Cc4ccccc43)c(N)c12,58% (active)
6,O=C(NCc1ccccc1)c1ccccn1,-4.7% (inactive)
7,O=c1[nH]c2ccc(S(=O)(=O)Nc3ccc(OC(F)(F)F)cc3)cc2o1,0% (inactive)
8,Cn1nc(COc2ccccc2)c2c1CCN(C(=O)Nc1ccc(F)cc1F)C2,22.3% (inactive)
9,CN(C)c1ncccc1NC(=O)c1cccc(C#N)c1,0% (inactive)
10,CN(C)CCn1c2c(c(SCC(=O)Nc3ccccc3C(F)(F)F)nc1=O)CCC2,0% (inactive)
11,CCOc1cc(/C=C2\C(=O)NC(=O)N(c3ccc(Br)cc3)C2=O)ccc1O,5% (inactive)
12,O=C(c1cccc(Cl)c1)N1CCN(Cc2ccccc2)CC1,4.6% (inactive)
13,COc1ccc(N=Cc2ccc(Cl)c([N+](=O)[O-])c2)cc1OC,57% (active)
14,Cc1c(NC(=O)c2c([N+](=O)[O-])cnn2C)c(=O)n(-c2ccccc2)n1C,-3% (inactive)
15,COc1ccc(-c2ccc(CN3C(C(C)C)C(=O)N(Cc4cn(CC5CCCCC5)nn4)CCS3(=O)=O)cc2)cn1 (stereo unspecified),29.4% (inactive)
16,O=C(c1ccc(Cl)cc1)N(Cc1cc(-c2ccccc2)on1)C1CC1,-12.1% (inactive)
17,O=C(Nc1cccc(Cl)c1)Nc1c2c(nn1-c1ccccc1)CSC2,15.8% (inactive)
18,CCOc1ccc(NC(=O)N2CC(C)Oc3ccc(C)cc32)cc1 (stereo unspecified),1.01% (inactive)
19,CC(=O)c1cccc(N=Cc2cc([N+](=O)[O-])ccc2O)c1,6% (inactive)
20,Cc1ccsc1C1C(C#N)=C(N)N(c2ccc(Br)cc2)C2=C1C(=O)CCC2 (stereo unspecified),22% (inactive)
21,COc1cc(CN2CCN(Cc3cc(OC)c(OC)c(OC)c3)CC2)cc(OC)c1,-4.6% (inactive)
22,CCOc1ccc(Br)c(/C=C2\C(=O)Nc3ccc(Br)cc32)c1,31% (inactive)

row,SMILES,inhibition
1,Cn1c(SCc2ccc([N+](=O)[O-])cc2)nnc1-c1cccs1,4% (inactive)
2,O=C(O)/C(=C\c1cccc([N+](=O)[O-])c1)NC(=O)c1ccco1,-2.8% (inactive)
3,O=[N+]([O-])c1ccccc1/C=C/CN1CCN(c2ccccc2)CC1,32.8% (inactive)
4,CCOc1ccc(NC(=O)c2ccc(F)c(S(=O)(=O)NC3CCCCCC3)c2)cc1,11% (inactive)
5,O=C1CS/C(=C(\C(Cl)=C(Cl)Cl)[N+](=O)[O-])N1c1ccc(Cl)cc1,33% (inactive)
6,CCOc1ccccc1NC(=O)N1CC2CN(S(=O)(=O)c3ccc(C)cc3)CC(C1)O2,-6.22% (inactive)
7,COc1ccccc1NC(=O)CC(C)c1ccccc1 (stereo unspecified),-7.2% (inactive)
8,CNC(=O)C[C@H]1C(=O)N(c2ccc(OC)cc2)C[C@@H]1Cc1ccccc1,-3.3% (inactive)
9,COc1cc(C=C2SC(=S)N(c3ccc(O)cc3)C2=O)ccc1O,58.5% (active)
10,CC(=O)C1=C(C)NC(SCC(=O)c2ccccc2)=C(C#N)C1c1ccc(Br)cc1 (stereo unspecified),-23.7% (inactive)
11,COc1ccc(C2C(C(=O)Nc3ccc(Cl)cc3)=C(C)Nc3nnnn32)cc1 (stereo unspecified),23% (inactive)
12,C=CCOc1ccc(/C=C2/C(=O)ON=C2C)cc1OCC,89% (active)
13,Cc1cc(Nc2ccccc2)nc(N)n1,0.7% (inactive)
14,COc1ccc(-c2cc3nc4c(c(=O)n3[nH]2)CCN(C(=O)c2ccccc2C)C4)cc1,65.3% (active)
15,CCNC(=O)c1cccc(N2CCNC(c3ccccc3)C2)n1 (stereo unspecified),2.6% (inactive)
16,COc1cc(CNc2cc(C)cc(C)c2)c([N+](=O)[O-])cc1OC,75% (active)
17,CC1=C(C(=O)Nc2ccc(C)cc2)C(c2cccc([N+](=O)[O-])c2)n2ncnc2N1 (stereo unspecified),7% (inactive)
18,COc1cccc(NC(=O)c2cc3cc4cc(OC)ccc4nc3s2)c1,7% (inactive)
19,Cc1ccc(C(=O)NCC2CCCN(S(=O)(=O)c3ccc(F)cc3F)C2)cc1 (stereo unspecified),-3.67% (inactive)
20,O=C(NCc1ccccc1F)c1cc2n(n1)CCCC2,-5.1% (inactive)
21,Cc1cc2c(cc1C)NC1(C[C@H]3CCC(=O)N4CC[C@@H](C1)[C@@H]34)C(=NC(C)(C)CC(C)(C)C)N2 (stereo partly specified),96.4% (active)
22,CC(=O)N1CCc2cc(N3CC(C(=O)Nc4ccc(C)cc4F)CC3=O)ccc21 (stereo unspecified),-5.06% (inactive)

row,SMILES,inhibition
1,CCOc1ccc(C2CC(c3ccc(Cl)cc3)Nc3nnnn32)cc1OC (stereo unspecified),38% (inactive)
2,CCCc1cc(=O)[nH]c(SCC(=O)Nc2cc(C(F)(F)F)ccc2Cl)n1,-6.6% (inactive)
3,O=C(C1CC1)N1N=C(c2ccc(Br)cc2)CC1(O)C(F)(F)F (stereo unspecified),-4% (inactive)
4,c1ccc2[nH]c(-c3nc4ccccc4[nH]3)nc2c1,7.27% (inactive)
5,O=c1c(-c2ccc3c(c2)OCCO3)c(C(F)(F)F)oc2cc(O)cc(O)c12,54.5% (active)
6,CCCC(=O)NC(Nc1ccccc1OC)C(Cl)(Cl)Cl (stereo unspecified),-3% (inactive)
7,CCOc1ccc(C2C3=C(CC(C)(C)CC3=O)Nc3ncnn32)cc1 (stereo unspecified),-2.23% (inactive)
8,O=C(c1ccc(C(F)(F)F)s1)N1CCc2c(nc3cc(-c4ccccc4)[nH]n3c2=O)C1,42.1% (inactive)
9,CC1=C(C(=O)Nc2ccc(Br)cn2)C(c2cccnc2)C2=C(CCCC2=O)N1 (stereo unspecified),1% (inactive)
10,c1ccc(-c2n[nH]c(C3CCCN(Cc4ccccn4)C3)n2)cc1 (stereo unspecified),100% (active)
11,CN1CCN(c2cc(C(=O)O)c3cc(F)ccc3n2)CC1,3.5% (inactive)
12,CCc1ccccc1NC(=O)NCCNc1cc(-n2nc(C)cc2C)nc(C)n1,-5.7% (inactive)
13,O=C1CSC(c2ccccc2[N+](=O)[O-])N1c1ccc(Oc2ccccc2)cc1 (stereo unspecified),59% (active)
14,NCCN1C(=O)c2[nH]nc(-c3ccccc3)c2C1c1ccccc1 (stereo unspecified),9% (inactive)
15,N#CC1=C(N)C(C#N)(C#N)C(c2ccc(C3C4CCCC=C4C(C#N)=C(N)C3(C#N)C#N)cc2)C2CCCC=C12 (stereo unspecified),81.2% (active)
16,COc1ccc(C2CC(=O)C(C=Nc3cc(Cl)ccc3O)=C(O)C2)cc1 (stereo unspecified),4% (inactive)
17,COc1ccc2c(c1)OCC/C2=N\OC(=O)c1cc(Cl)ccc1OC,inactive
18,O=c1[nH]c(SCc2ccccc2)nnc1-c1ccccc1,-3% (inactive)
19,O=[N+]([O-])c1ccc(CN2CC(N3CCC(c4ccccc4)CC3)CS2(=O)=O)cc1 (stereo unspecified),50.1% (active)
20,Cc1cc(Cl)ccc1NC(=O)C(C)N(c1ccccc1)S(C)(=O)=O (stereo unspecified),-1.9% (inactive)
21,CCOC(=O)CCNC(=O)N1CCn2cccc2C1c1ccc(Cl)cc1 (stereo unspecified),82.4% (active)
22,COC(=O)c1ccc(Oc2coc3c4c(ccc3c2=O)OCN(c2ccc(OC)cc2OC)C4)cc1,54.7% (active)

# Reference: PubChem BioAssay AID1671202 (University of Kansas High Throughput Screening Laboratory, 2021)
